Read-out in assay [1]: Thrombomodulin, THBD (gene 7056)
The experiment in a line: BSK_CASM3C_Thrombomodulin: BioMAP Diversity Plus: CASM3C Assay for Thrombomodulin Biomarker Activity (AID 2283051).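 Further: thrombomodulin protein level measured by ELISA 24 h after dosing.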 The conditions noted are these: primary human coronary artery smooth muscle cells; actives raise or lower the signal.

Read-out in assay [2]: Tissue Factor, F3 (gene 2152)
The experiment in a line: BSK_CASM3C_TissueFactor: BioMAP Diversity Plus: CASM3C Assay for Tissue Factor Biomarker Activity (AID 2283052).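 Further: cell surface tissue factor protein level read by ELISA.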 To be noted: primary human coronary artery smooth muscle cells; actives raise or lower the signal.

Read-out in assay [3]: Interferon-gamma inducible Protein 10 (IP10), CXCL10 (gene 3627)
The assay can be described thus: BSK_hDFCGF_IP10: BioMAP Diversity Plus: hDFCGF Assay for Interferon-gamma inducible Protein 10 (IP10) Biomarker Activity (AID 2283053). The conditions noted are these: primary human foreskin fibroblasts; actives raise or lower the signal. An outline of the steps: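 Chemical-treated human skin fibroblasts (primary) were sampled at 24 h for IP-10 by ELISA. Both increases and decreases relative to DMSO were scored.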

Read-out in assay [4]: Urokinase-type plasminogen activator receptor (uPAR), PLAUR (gene 5329)
The assay can be described thus: BSK_CASM3C_uPAR: BioMAP Diversity Plus: CASM3C Assay for Urokinase-type plasminogen activator receptor (uPAR) Biomarker Activity (AID 2283054).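 Further: cell-surface uPAR protein level quantified by ELISA.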 To be noted: primary human coronary artery smooth muscle cells; actives raise or lower the signal.

Read-out in assay [5]: Vascular cell adhesion molecule 1 (VCAM1), VCAM1 (gene 7412)
The experiment in a line: BSK_CASM3C_VCAM1: BioMAP Diversity Plus: CASM3C Assay for Vascular cell adhesion molecule 1 (VCAM1) Biomarker Activity (AID 2283055).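 Further: VCAM-1 protein level quantified by ELISA on the cells.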 The conditions noted are these: primary human coronary artery smooth muscle cells; actives raise or lower the signal.

Read-out in assay [6]: Collagen III, COL3A1 (gene 1281)
The experiment in a line: BSK_hDFCGF_CollagenIII: BioMAP Diversity Plus: hDFCGF Assay for Collagen III Biomarker Activity (AID 2283056). The conditions noted are these: primary human foreskin fibroblasts; actives raise or lower the signal. In short, it runs like this: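 ELISA readout of Collagen III in human dermal (foreskin) fibroblasts, taken 24 h post-treatment. Gain or loss relative to DMSO vehicle fitted in both directions.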

Read-out in assay [7]: Epidermal growth factor receptor (EGFR), EGFR (gene 1956)
The assay can be described thus: BSK_hDFCGF_EGFR: BioMAP Diversity Plus: hDFCGF Assay for Epidermal growth factor receptor (EGFR) Biomarker Activity (AID 2283057). The conditions noted are these: primary human foreskin fibroblasts; actives raise or lower the signal. In short, it runs like this:
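Cell-based multiplexed assay in primary human foreskin fibroblasts. EGFR is read by ELISA 24 h after treatment and compared with DMSO controls.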

Read-out in assay [8]: Interleukin-8 (IL8), CXCL8 (gene 3576)
The assay can be described thus: BSK_hDFCGF_IL8: BioMAP Diversity Plus: hDFCGF Assay for Interleukin-8 (IL8) Biomarker Activity (AID 2283058). To be noted: primary human foreskin fibroblasts; actives raise or lower the signal. An outline of the steps: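 IL-8 levels read by ELISA at 24 hours after dosing human skin fibroblast cultures. Parallel SRB staining assessed overt cytotoxicity, and gain or loss of signal was fitted against DMSO control.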

Assay [9] in a line: BSK_hDFCGF_Proliferation: Cell Proliferation Assessment in the BioMAP Diversity Plus: hDFCGF Assay (AID 2283059).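 Further: curves fitted for both rise and fall of signal versus DMSO baseline.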 To be noted: primary human foreskin fibroblasts. An outline of the steps:
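Total protein read at 560 nm after 0.1% SRB staining of TCA-fixed human skin fibroblasts, […]. Activity is fitted in both directions relative to DMSO as baseline.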

Read-out in assay [10]: Macrophage colony-stimulating factor (MCSF), CSF1 (gene 1435)
The experiment in a line: BSK_hDFCGF_MCSF: BioMAP Diversity Plus: hDFCGF Assay for Macrophage colony-stimulating factor (MCSF) Biomarker Activity (AID 2283060). The conditions noted are these: primary human foreskin fibroblasts; actives raise or lower the signal. An outline of the steps:
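M-CSF levels read by ELISA at 24 h post-dosing in human skin fibroblasts. Parallel cultures stained with SRB assessed cytotoxicity at the same time point; response fitted in both directions against the DMSO baseline.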

Activity calls are given as the source filed them. How the source made its calls: active means hit-call score of the fitted dose curve at least 0.9, where 1 is the maximum; inactive means score below 0.9.

Experimental findings from PubChem BioAssay (EPA / NIEHS) are described below.

In general, AC50 refers to the midpoint of the concentration-response curve, whichever way the signal moves. Regarding `CCOC(=O)C(O)(c1ccc(Cl)cc1)c1ccc(Cl)cc1`, the AC50 in assay [1] was 15 µM (active); in assay [3], 28.5 µM (active); in assay [5] it was 20 µM (active); in assay [6], 30.2 µM (active); in assay [9], 30.9 µM (active); in [10], 20 µM (active). Also, the result in assay [2], in assay [4], in assay [7] and in assay [8] was inactive.

For the compound `Nc1ccc(-c2ccc(N)cc2)cc1`, the result in assay [1], in assay [2], in assay [3], in assay [4], in [5] and in assay [6] was inactive. In addition, the outcome in assay [7], in assay [8], in [9] and in assay [10] was inactive.

In the case of `CC(C)(O)C(=O)Nc1ccc([N+](=O)[O-])c(C(F)(F)F)c1`, the result in [1], in assay [2], in [3], in assay [4], in assay [5] and in assay [6] was inactive. For the same compound, the outcome in assay [7], in assay [8], in assay [9] and in assay [10] was inactive.

As for `CC(C)C(=O)OCC(C)(C)C(OC(=O)C(C)C)C(C)C` (stereo not given), the result in assay [1], in [2], in assay [3], in assay [4], in assay [5] and in assay [6] was inactive. Also, the outcome in [7], in assay [8] and in assay [10] was inactive. Moreover, the AC50 in assay [9] was 34.4 µM (active).

Consider `Cc1cccc([N+](=O)[O-])c1`, for which the outcome in [1], in assay [2], in assay [3], in [4], in [5] and in assay [6] was inactive. For the same compound, the result in assay [7], in assay [8], in [9] and in assay [10] was inactive.

`CN(C)c1nc(=O)n(C2CCCCC2)c(=O)n1C`: the outcome in [1], in assay [2], in assay [3], in assay [4], in assay [5] and in assay [6] was inactive. For the same compound, the result in [7], in assay [8], in assay [9] and in assay [10] was inactive.

Consider `O=C(NC(=O)c1cc(F)c(F)cc1Cl)Nc1cc(F)ccc1N1CCC(C(=O)O)CC1`, for which the outcome in assay [1], in [2], in assay [3], in assay [4], in assay [5] and in assay [6] was inactive. In addition, the outcome in [7], in assay [8], in assay [9] and in assay [10] was inactive.

`CCOP(=S)(OCC)SCSC(C)(C)C`: the result in assay [1], in [2], in assay [3], in [4], in [5] and in assay [6] was inactive. Also, the result in assay [7], in assay [8], in [9] and in [10] was inactive.

Take `ClC1=C(Cl)[C@]2(Cl)[C@@H]3[C@H]4C[C@H]([C@@H]5O[C@H]45)[C@@H]3[C@@]1(Cl)C2(Cl)Cl`: the outcome in [1], in assay [3], in assay [4], in assay [5], in assay [6] and in assay [7] was inactive. Moreover, the result in assay [8] and in assay [10] was inactive. For the same compound, the AC50 was 7.07 µM (active) in [2] and 6.6 µM (active) in [9].

Turning to `CO/C=C(/C(=O)OC)c1ccccc1COc1cccc(C(F)(F)F)n1`, the result in assay [1], in [2], in assay [3], in assay [4], in assay [5] and in assay [7] was inactive. Moreover, the outcome in assay [8] was inactive. The concentration at half-maximal activity (AC50) in [6] was 1.75 µM (active); in assay [9], 4.78 µM (active); in assay [10], 7.27 µM (active).

On to `Cc1ccc(O)c(C)c1`, for which the result in assay [1], in [2], in assay [3], in assay [4], in assay [5] and in assay [6] was inactive. The outcome in assay [7], in assay [8] and in assay [10] was inactive. Moreover, in assay [9], the AC50 is 12.4 µM (active).

For the compound `O=C(N[C@H]1CN2CCC1CC2)c1cc2ccoc2cn1`, the outcome in [1], in assay [2], in [3], in [4], in [5] and in [6] was inactive. The outcome in assay [7], in assay [8], in assay [9] and in assay [10] was inactive.

As to `Nn1cnnc1`, the outcome in [1], in assay [2], in assay [3], in [4], in assay [5] and in assay [6] was inactive. The outcome in assay [7], in [8], in assay [9] and in [10] was inactive.

As to `CCCCCCCCOC(=O)c1ccccc1C(=O)OCCCCCCCC`, the result in assay [1], in [2], in assay [3], in [4], in assay [5] and in [6] was inactive. For the same compound, the outcome in assay [7], in assay [8], in assay [9] and in [10] was inactive.

As for `CC(C)(c1ccccc1)c1ccc(O)cc1`, the half-maximal activity concentration (AC50) in assay [1] is 20 µM (active); in assay [3], 34.1 µM (active); in [5], 28.6 µM (active); in assay [6], 32.2 µM (active); in [8], 30.8 µM (active); in assay [9], 29.3 µM (active). Also, the AC50 in [10] is 30.7 µM (active). In addition, the outcome in assay [2], in [4] and in [7] was inactive.

With `CC(c1ccc(O)cc1)(c1ccc(O)cc1)c1ccc(O)cc1`, the result in assay [1], in [2] and in assay [7] was inactive. The AC50 in assay [3] was 25.6 µM (active); in [4], 6.77 µM (active); in assay [5], 5.31 µM (active); in assay [6], 3.78 µM (active); in assay [8] it was 36.6 µM (active); in assay [9], 23.6 µM (active). The AC50 in assay [10] is 16.5 µM (active).
